Source: PubChem
Shown are actives, neighbours in structure and some others; about 2.1% of the full set was active somewhere.
YB-1 expr inh – inhibitors of YB-1 gene expression, primary screen, cell-based, fluorescence. delta delta Cp (YB-1 minus CDIP) (no concentration beside the values). AID 434959, 2010. U2OS, qRT-PCR YB-1 vs CDIP delta delta Cp, 16 h; active compounds read high; zero = DMSO, each unit about twofold. actives 0.37% (n = 30,000);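 active means delta delta Cp rounded down to an integer at or above 3, about 3 SD of DMSO wells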;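 further: higher means less YB-1 transcript or more CDIP transcript relative to DMSO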
U2OS ROS induce – ROS inducers in U2OS cancer cells, primary screen, cell-based, H2DCF-DA fluorescence; U2OS ROS induction; ROS induction (% of piperlongumine), % at 10 µM; AID 624156, 2012; actives 2% (n = 46,000); in the data active means ROS induction above about 79%, passing the limit was not always enough; inconclusive means no clear call, values can overlap the other calls;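 further: 0% = DMSO vehicle median and 100% = reference compound median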
* = called active by the depositor.

Screening COc1ccc(CN(C)C[C@@H]2Oc3c(NC(=O)Nc4ccc(OC)cc4)cccc3C(=O)N([C@H](C)CO)C[C@H]2C)cc1 returned YB-1 expr inh 0.0623 and U2OS ROS induce 12.1.
COc1ccc(-c2nnc(SCC(=O)c3cccc([N+](=O)[O-])c3)n2C)cc1 was read as U2OS ROS induce 15.4.
COC(=O)COc1cccc(NC(=O)c2cc(OC)cc(OC)c2)c1 was read as U2OS ROS induce 108.3*.
Screening CCOC(=O)CSc1sc(C(=O)OCC)c2c1S(=O)(=O)N(C)c1ccccc1-2 returned YB-1 expr inh -0.407 and U2OS ROS induce 112.2*.
C[C@H](CO)N1C[C@H](C)[C@H](CN(C)C(=O)Nc2ccccc2)Oc2ncc(-c3cc4ccccc4o3)cc2C1=O was read as YB-1 expr inh -0.129 and U2OS ROS induce 153.1*.
For CC(=O)ON1C(C)(C)CC(OC(=O)c2ccco2)CC1(C)C the results were U2OS ROS induce -8.0.
Screening NC(=O)CSc1nnnn1-c1ccccc1 returned U2OS ROS induce -9.0.
`COc1ccc(S(=O)(=O)Nc2cccc3c2O[C@@H](CN(C)Cc2ccc(-c4ccccc4)cc2)[C@@H](C)CN([C@@H](C)CO)C3=O)cc1` gave YB-1 expr inh -0.519 and U2OS ROS induce 47.1.
Cc1ccc2nc(Nc3nc(CSc4nc5ccccc5s4)cc(=O)[nH]3)nc(C)c2c1 was read as U2OS ROS induce 165.7*.
`CCN(Cc1ccccc1)C(=O)Cn1cc2c(n1)-c1c(oc(C(=O)N3CCCC3)c1C)CC2` gave U2OS ROS induce -2.1.
`C[C@H]1CN([C@@H](C)CO)C(=O)Cc2cc(NC(=O)Cc3cn(C)c4ccccc34)ccc2O[C@H]1CN(C)CC1CCCCC1` gave YB-1 expr inh 0.38 and U2OS ROS induce 10.8.
Screening CCOC(=O)CN1C(=O)S/C(=C\c2ccc(C(=O)O)cc2)C1=O returned U2OS ROS induce 1.4.
COc1ccc(S(=O)(=O)Nc2cccc3c2O[C@H](CN(C)Cc2ccc(Cl)c(Cl)c2)[C@@H](C)CN([C@H](C)CO)C3=O)cc1 was read as YB-1 expr inh -0.0351 and U2OS ROS induce 4.6.
For O=C(Nc1nc2ccc(Cl)cc2s1)C1CN(C(c2ccccc2)c2ccccc2)C1 the results were U2OS ROS induce 10.2.
COC(=O)C1=C(C)NC(=O)NC1c1ccccc1OCC(=O)Nc1ccc(C)cc1 (stereo not given) was read as U2OS ROS induce 0.1.
`COc1ccc(CN(C)C[C@H]2Oc3ccc(NC(=O)CCN4CCOCC4)cc3CC(=O)N([C@@H](C)CO)C[C@@H]2C)cc1` gave YB-1 expr inh 0.081 and U2OS ROS induce 14.3.
CCc1nnc(SC(CC)C(=O)N2CCCCCC2)c2cc3sccc3n12 (stereo not given) was read as U2OS ROS induce 1.4.
For CC(C)(C)C(=O)CSc1nc2c(cc1C#N)N1CCC2CC1 the results were U2OS ROS induce 4.8.
Cc1ccc2[nH]c3c(N(C)C)ncnc3c2c1 was read as U2OS ROS induce 15.0.
C[C@H](CO)N1C[C@H](C)[C@@H](CN(C)C(=O)Nc2ccc(C(C)(C)C)cc2)OCc2cnnn2CCCC1=O was read as YB-1 expr inh 0.1 and U2OS ROS induce -2.4.
For COc1ccc(S(=O)(=O)N(C)C[C@@H]2Oc3ccc(NC(=O)Nc4ccc(F)cc4)cc3C(=O)N([C@H](C)CO)C[C@@H]2C)cc1 the results were YB-1 expr inh 0.0189 and U2OS ROS induce 129.9*.
Screening C[C@H](CO)N1C[C@H](C)[C@H](CN(C)CC2CCCCC2)Oc2c(NC(=O)Nc3ccccc3)cccc2C1=O returned YB-1 expr inh 3.1* and U2OS ROS induce -9.8.
Screening C=C1C(=O)O[C@@H]2/C=C(/CO)CC/C=C(/C)C[C@H](OC(=O)C(C)CO)[C@@H]12 (stereo not given in full) returned YB-1 expr inh -0.175 and U2OS ROS induce 154.2*.
Screening COc1ccc(C2=NN(S(C)(=O)=O)C(c3ccc(C)cc3)C2)cc1 (stereo not given) returned YB-1 expr inh 0.0476 and U2OS ROS induce 32.9.
For C[C@@H]1CN([C@@H](C)CO)C(=O)c2cccc(N(C)C)c2O[C@H]1CN(C)Cc1ccccc1 the results were YB-1 expr inh 14.4* and U2OS ROS induce 5.2.
For CC(=O)OCC(=O)[C@@]12OC3(CCCC3)O[C@@H]1CC1C3CCC4=CC(=O)C=C[C@]4(C)[C@@]3(F)[C@@H](O)C[C@@]12C (stereo not given in full) the results were YB-1 expr inh -0.0579 and U2OS ROS induce 129.5*.
Screening Cc1ccc(CN(C(=O)COc2c(F)c(F)c(F)c(F)c2F)C2CCS(=O)(=O)C2)o1 (stereo not given) returned U2OS ROS induce -7.3.
`CC(=O)Nc1ccc(NC(=O)CCSc2ccccc2)cc1` gave U2OS ROS induce -2.1.
For CC(=O)N1N=C(c2c(-c3ccccc3)c3cc(Cl)ccc3[nH]c2=O)CC1c1ccco1 (stereo not given) the results were U2OS ROS induce 109.0*.
COc1ccc(/C=C2\CCc3ccccc3C2=O)cc1Cn1cccn1 was read as U2OS ROS induce 1.0.
`COC(=O)c1ccc([C@H]2C(C#N)=C(N)C(C#N)(C#N)C3=CCC(C(C)(C)C)C[C@@H]32)cc1` (stereo not given in full) gave YB-1 expr inh 0.109 and U2OS ROS induce 225.9*.
`C[C@H](CO)N1C[C@H](C)[C@H](CN(C)S(C)(=O)=O)Oc2ccc(NC(=O)Nc3ccc4c(c3)OCO4)cc2CC1=O` gave YB-1 expr inh -0.222 and U2OS ROS induce -5.9.
`Cc1cccc(N=Cc2c(O)n(-c3ccccc3)c(=O)c3ccccc23)c1` gave YB-1 expr inh -0.0285 and U2OS ROS induce 14.5.
`C(=NCc1cccnc1)c1c2ccccc2cc2ccccc12` gave U2OS ROS induce -23.8.
O=S(=O)(N[C@@H]1CCCN(Cc2cccc(OCCO)c2)C1)c1ccc(Cl)c(Cl)c1 was read as YB-1 expr inh 0.0315 and U2OS ROS induce 25.1.
`NC1=NC(=O)/C(=C/c2ccc(I)o2)S1` gave U2OS ROS induce 141.1*.
For COc1cc2c(cc1OC)CN(C(=O)[C@@H]1[C@H]3C(=O)O[C@H](c4ccccc4)[C@H](c4ccccc4)N3[C@H](c3ccc(OCCO)cc3)[C@@]13C(=O)Nc1ccccc13)CC2 the results were YB-1 expr inh -0.133 and U2OS ROS induce 98.2*.
For CCc1ccc2nc(Nc3nc4ccccc4c(=O)[nH]3)nc(C)c2c1 the results were U2OS ROS induce 132.1*.
O=c1oc2ccccc2cc1-c1cn2cc(Cc3ccccc3Cl)sc2n1 was read as U2OS ROS induce -12.4.
`O=c1c2sc(=S)n(Cc3ccco3)c2nc(SCc2ccccc2)n1-c1ccccc1` gave U2OS ROS induce 26.2.
